Calls of active or inactive are those of the source.
Experiments:
[1] = test system: Plasmodium falciparum Sir2 (PF13_0152, Sir2A); assay: pfSir2 binders on small-molecule microarrays, primary screen, biochemical, small-molecule microarray, 635 nm fluorescence (AID 1098); conditions: small-molecule microarray binding, fluorescence 635 nm; higher = more signal;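 also: score merges spot fluorescence intensity with its signal-to-noise ratio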
[2] = small-molecule microarray binders of probe aDKK1, primary screen, biochemical, biotinylated probe, 635/667 nm fluorescence (AID 1099); conditions: higher = more signal;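 also: score merges 667nm spot fluorescence with signal to noise across triplicate slides; reference of the scale not given here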
[3] = small-molecule microarray binders of probe aCHRDL2, primary screen, biochemical, biotinylated probe, 635/667 nm fluorescence (AID 1100); conditions: higher = more signal
[4] = splicing luciferase reporter signal modulators, primary screen, spliceosome inhibition project, cell-based, HEK293, splice +/- reporter (AID 1101); conditions: luminescence, 24 h, higher = more signal, called active from +8 up or from −8 down;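 also: HEK293 cells carrying a splicing-competent luciferase reporter gene; test concentration not given here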
[5] = target: Fibroblast growth factor 10 (Homo sapiens) (UniProt O15520); assay: FGF10 binders on small-molecule microarrays, primary screen, biochemical, small-molecule microarray, 635 nm fluorescence (AID 1102); conditions: FGF10 binding, fluorescence 635 nm, higher = more signal
[6] = test system: glycogen synthase kinase-3 (GSK3A per assay name; protocol says GSK3B); assay: GSK3 binders on small-molecule microarrays, primary screen, biochemical, small-molecule microarray, 635 nm fluorescence, GSK3A (AID 1103); conditions: small-molecule microarray binding, fluorescence 635 nm; higher = more signal; also: the record names both GSK3A and GSK3B
[7] = target: Epidermal growth factor receptor (Homo sapiens) (UniProt P00533); assay: EGFR binders on small-molecule microarrays, primary screen, biochemical, small-molecule microarray, 635 nm fluorescence (AID 1104); conditions: EGFR binding, higher = more signal;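 also: score merges 667 nm emission intensity with spot signal to noise over triplicate slides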
[8] = target: Follistatin-related protein 3 (Homo sapiens) (UniProt O95633); assay: FSTL3 binders on small-molecule microarrays, primary screen, biochemical, small-molecule microarray, 635 nm fluorescence (AID 1105); conditions: FSTL3 binding, higher = more signal;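 also: score merges emission near 667 nm and signal to noise per printed spot across three slides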
[9] = target: Dickkopf-related protein 1 (Homo sapiens) (UniProt O94907); assay: DKK1 binders on small-molecule microarrays, primary screen, biochemical, small-molecule microarray, 635 nm fluorescence scan (AID 1106); conditions: DKK1 binding, higher = more signal;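 also: score merges emission near 667 nm with signal to noise over three replicate slides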
[10] = test system: Inhibin beta A chain (activin A); assay: INHBA (activin A) binders on microarrays, primary screen, biochemical, small-molecule microarray, 635 nm fluorescence scan (AID 1107); conditions: small-molecule microarray binding, higher = more signal;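 also: mouse activin A protein probed at 4.33 µg/mL on printed slides; score merges bound-protein fluorescence near 667 nm with spot signal-to-noise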

Dickkopf-related protein 1 (Homo sapiens), sequence (O94907 whole entry, looked up): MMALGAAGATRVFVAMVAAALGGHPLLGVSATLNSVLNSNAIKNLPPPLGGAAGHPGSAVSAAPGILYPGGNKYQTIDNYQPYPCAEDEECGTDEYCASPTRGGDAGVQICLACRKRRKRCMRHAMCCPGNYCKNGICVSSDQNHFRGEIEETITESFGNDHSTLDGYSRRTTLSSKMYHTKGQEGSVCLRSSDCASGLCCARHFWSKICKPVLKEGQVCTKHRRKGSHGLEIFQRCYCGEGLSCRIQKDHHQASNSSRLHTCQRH
Fibroblast growth factor 10 (Homo sapiens), sequence (O15520 whole entry, looked up): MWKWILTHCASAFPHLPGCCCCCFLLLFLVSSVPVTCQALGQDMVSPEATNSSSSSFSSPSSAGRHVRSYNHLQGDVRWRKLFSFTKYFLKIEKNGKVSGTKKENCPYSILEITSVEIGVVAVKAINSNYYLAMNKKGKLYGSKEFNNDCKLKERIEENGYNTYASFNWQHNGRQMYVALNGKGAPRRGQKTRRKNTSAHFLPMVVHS
Epidermal growth factor receptor (Homo sapiens), sequence (P00533 whole entry, looked up): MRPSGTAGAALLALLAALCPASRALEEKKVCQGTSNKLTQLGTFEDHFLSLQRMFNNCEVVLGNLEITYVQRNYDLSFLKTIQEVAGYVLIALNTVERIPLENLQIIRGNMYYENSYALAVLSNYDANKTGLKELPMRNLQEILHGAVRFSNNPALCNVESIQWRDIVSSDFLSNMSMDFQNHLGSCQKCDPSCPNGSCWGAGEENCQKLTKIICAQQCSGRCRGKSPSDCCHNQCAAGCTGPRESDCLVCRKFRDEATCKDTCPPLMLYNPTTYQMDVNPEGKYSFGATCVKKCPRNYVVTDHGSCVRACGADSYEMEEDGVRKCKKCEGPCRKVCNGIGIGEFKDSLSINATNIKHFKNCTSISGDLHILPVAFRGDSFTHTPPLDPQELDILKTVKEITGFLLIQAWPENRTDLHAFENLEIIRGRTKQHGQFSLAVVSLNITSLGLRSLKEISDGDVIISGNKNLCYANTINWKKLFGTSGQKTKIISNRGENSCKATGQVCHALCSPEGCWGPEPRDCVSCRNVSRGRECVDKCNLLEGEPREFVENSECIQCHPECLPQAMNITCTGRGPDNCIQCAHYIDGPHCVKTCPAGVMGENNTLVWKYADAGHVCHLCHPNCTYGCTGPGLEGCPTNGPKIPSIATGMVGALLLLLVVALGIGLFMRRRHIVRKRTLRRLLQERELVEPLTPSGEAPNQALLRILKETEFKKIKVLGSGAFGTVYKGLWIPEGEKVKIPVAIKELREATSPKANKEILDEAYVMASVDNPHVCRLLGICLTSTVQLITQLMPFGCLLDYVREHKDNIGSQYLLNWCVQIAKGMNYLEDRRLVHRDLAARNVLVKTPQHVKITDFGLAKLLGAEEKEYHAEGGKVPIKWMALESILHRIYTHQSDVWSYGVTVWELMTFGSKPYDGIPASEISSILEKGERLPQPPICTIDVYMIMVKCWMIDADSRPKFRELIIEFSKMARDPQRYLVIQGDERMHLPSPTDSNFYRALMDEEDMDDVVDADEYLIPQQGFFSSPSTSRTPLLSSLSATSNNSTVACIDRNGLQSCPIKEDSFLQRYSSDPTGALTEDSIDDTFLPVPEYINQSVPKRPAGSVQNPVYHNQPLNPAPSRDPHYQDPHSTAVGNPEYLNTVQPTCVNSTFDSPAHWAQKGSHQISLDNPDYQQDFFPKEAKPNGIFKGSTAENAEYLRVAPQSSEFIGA
Follistatin-related protein 3 (Homo sapiens), sequence (O95633 whole entry, looked up): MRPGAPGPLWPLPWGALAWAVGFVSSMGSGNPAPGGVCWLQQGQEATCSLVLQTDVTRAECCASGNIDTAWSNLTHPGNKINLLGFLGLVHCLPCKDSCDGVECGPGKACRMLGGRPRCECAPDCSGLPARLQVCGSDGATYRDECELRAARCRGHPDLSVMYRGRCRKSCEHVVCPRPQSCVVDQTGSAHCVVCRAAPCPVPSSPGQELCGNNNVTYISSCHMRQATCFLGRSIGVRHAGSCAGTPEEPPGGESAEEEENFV

| SMILES | composite z-score [1] | composite z-score [2] | composite z-score [3] | z-score [4] | composite z-score [5] | composite z-score [6] | composite z-score [7] | composite z-score [8] | composite z-score [9] | composite z-score [10] |
| --- | --- | --- | --- | --- | --- | --- | --- | --- | --- | --- |
| CO[C@H]1O[C@H](CO)[C@@H](OC(=O)CCc2ccccc2)[C@@H]2OC(=O)[C@H](Cc3cccc(Br)c3)C/C=C/C[C@@H](Cc3cccc(Br)c3)C(=O)O[C@@H]12 | 1.6 | 0.385 | 0.874 | -2.19 (inactive) | -0.487 | -0.78 | -1.49 | -0.753 | -0.402 | 0.951 |
| O=C(CS)NCCCCCCNC(=O)[C@@H]1C[C@@H]2C(=O)N[C@@H](Cc3ccccc3)C(=O)N2[C@@H]1c1ccc(O)cc1 | 1.6 | -0.0356 | 0.307 | -0.376 (inactive) | 1.03 | 1.32 | 0.411 | 1.19 | 1.18 | 0.617 |
| C=C(C)[C@@H]1CC=C(C(O)C2C=CC3C(=O)NC(=O)C3N2Nc2ccccn2)CC1 (stereo not given in full) | 1.66 | 0.946 | 0.287 | 1.1 (inactive) | 1.14 | 1.32 | 1.88 | 1.65 | 2.16 | 1.81 |
| Cc1ccc(S(=O)(=O)c2cc3oc2CC[C@@H](CO)NC(=O)N(C)Cc2cn(nn2)C[C@H](Cc2ccccc2)NC3=O)cc1 | 1.36 | -0.122 | -0.0291 | -0.0233 (inactive) | -0.0287 | 0.164 | -0.497 | -0.233 | -0.266 | -0.171 |
| Cc1ccc(S(=O)(=O)N[C@H]2COC(=O)CC=C[C@H](C)COC(=O)N[C@@H](C)C(=O)CC=C[C@@H]2C)cc1 | 0.38 | -0.589 | -1.38 | -0.381 (inactive) | 0.588 | 0.604 | 0.831 | 1.4 | 2.08 | 0.283 |
| O=C1O[C@@H](c2ccccc2)[C@@H](c2ccccc2)N2[C@@H](c3ccc(O)cc3)[C@]3(C(=O)Nc4ccccc43)[C@@H](C(=O)N3CCN(c4ncccn4)CC3)[C@H]12 | 1.13 | 0.413 | 0.535 | -0.547 (inactive) | -0.0898 | 0.202 | -0.366 | 0.0146 | -0.21 | -0.437 |
| NC(=O)NCC#Cc1ccc2c(c1)[C@]1(C(=O)N2)[C@H](C(=O)N2CCCCCCC2)[C@H]2C(=O)O[C@H](c3ccccc3)[C@H](c3ccccc3)N2[C@@H]1c1ccccc1OCCO | 1.82 | 2.98 | 1.66 | 0.0838 (inactive) | 1.39 | 1.38 | 1.7 | 1.71 | 2.26 | 1.86 |
| CC(=O)Nc1ccc([C@H]2[C@H](C)CC[C@H]3C(=O)N4[C@@H](CC[C@@H](C)[C@@H]4c4ccc(NC(C)=O)cc4)C(=O)N32)cc1 | 0.75 | 0.368 | -0.286 | 0.209 (inactive) | 1 | 1.17 | 0.168 | 0.845 | 0.759 | 0.213 |
| COc1cc2c(cc1OC)CN(C(=O)[C@H]1[C@@H]3C(=O)O[C@@H](c4ccccc4)[C@@H](c4ccccc4)N3[C@@H](c3ccc(O)cc3)[C@]13C(=O)Nc1ccc(C#CC4(O)CCCCCC4)cc13)CC2 | 1.75 | 0.458 | 0.46 | -0.81 (inactive) | 1.4 | 1.36 | 0.853 | 1.46 | 1.1 | 0.616 |
| C=CC[C@@]1(C(=O)NCC(O)CO)N=C(c2ccc(OCCCO)cc2)O[C@@H]1c1ccccc1CN=[N+]=[N-] (stereo not given in full) | 1.52 | -0.0775 | 1.08 | -0.155 (inactive) | 0.0349 | -1.33 | -0.83 | -0.884 | -1.45 | 0.242 |
| CC(=O)NCCCC[C@@H]1NC(=O)[C@@H]2C[C@H](C(=O)NCc3ccc(F)cc3)[C@H](c3cccc(OCCO)c3)N2C1=O | 1.02 | 0.0839 | 0.0979 | 0.281 (inactive) | 0.0733 | -0.895 | -0.148 | -0.488 | -0.047 | 0.101 |
| COc1cc2c(cc1OC)CN(C(=O)[C@H]1[C@@H]3C(=O)O[C@@H](c4ccccc4)[C@@H](c4ccccc4)N3[C@@H](c3ccccc3OCCO)[C@]13C(=O)Nc1ccc(C#CC4(O)CCCCCC4)cc13)CC2 | 1.6 | 0.329 | 0.453 | -1.16 (inactive) | 1.06 | 1.3 | 0.525 | 0.564 | 0.693 | 0.113 |
| O=C1O[C@H](c2ccccc2)[C@H](c2ccccc2)N2[C@H]1[C@@H](C(=O)Nc1nc3ccccc3s1)[C@]1(C(=O)Nc3ccc(C#CC4(O)CCCCCC4)cc31)[C@H]2c1ccc(O)cc1 | 1.53 | 0.0991 | -0.0778 | -0.493 (inactive) | 1.13 | 1.27 | 0.556 | 0.976 | 0.413 | 0.357 |
| Cc1ccc(S[C@]2(C(=O)O)CC(=O)N(Cc3cc(C(F)(F)F)cc(C(F)(F)F)c3)[C@@H]2c2ccc(CO)cc2I)cc1 | 1.3 | 0.483 | 1.16 | -1.48 (inactive) | -0.458 | -1.13 | -1.65 | -1.07 | -1.38 | 0.645 |
| O=C1OCCC/C=C\[C@H]2OC34C=CCN(CCN5CCOCC5)C(=O)[C@H]3N(CCCCCO)C(=O)[C@@H]4C12 (stereo not given in full) | 1.52 | -0.413 | -0.0252 | -0.755 (inactive) | -0.81 | -0.188 | -1.33 | -0.762 | -0.333 | 0.966 |
| Cc1ccc(N2C(=O)c3ccccc3[C@](C)(C(=O)NCC(C)C)[C@@H]2c2ccc(CO)cc2)nc1 | 1.78 | 0.504 | 0.481 | -0.237 (inactive) | -0.587 | -0.856 | -0.45 | -0.775 | -0.29 | 1 |
| C=C(COC)/C(=C/C[C@@H](OC(=O)c1ccncc1)c1ccc(OCCO)cc1)c1cc(C(=O)OC)ccc1OC | 1.3 | 0.318 | 0.421 | -1.43 (inactive) | 0.635 | 1.25 | 0.16 | 0.461 | 0.214 | 0.147 |
| COC(=O)[C@@]1(Cc2ccc(OC)cc2)[C@H]2c3cc(C(=O)N(C)C)n(Cc4ccc(C)c(F)c4F)c3C[C@H]2CN1C(=O)c1ccccc1 | 0.274 | 0.627 | 0.993 | -1.25 (inactive) | 0.0253 | -0.109 | -0.902 | 0.0502 | -1.11 | 0.781 |
| CCN1C(C)=C(C(=O)OC)[C@@H](c2ccccc2)N2C(=O)[C@](O)(C(=O)OC)[C@@H](c3ccccc3)C(C(C)=O)=C12 | -1.67 | 0.182 | -0.539 | -2.82 (inactive) | 0.799 | 0.529 | 0.621 | 1.04 | 0.515 | 1.15 |
| CCC1=C2CN(Cc3ccccc3Br)[C@@H]([C@@H](O)Cc3ccccc3)C2C=CCC1 (stereo not given in full) | 0.124 | -0.0181 | -0.311 | -2.14 (inactive) | 0.597 | 0.6 | 0.164 | 0.961 | 0.513 | 0.677 |
| COC(=O)c1ccc(C#CC(NP(=O)(c2ccccc2)c2ccccc2)c2ccccc2)cc1 (stereo not given) | -0.179 | 1.2 | 1.38 | 5.42 (inactive) | 0.847 | -0.245 | 1.77 | 1.7 | 0.567 | 1.76 |
| O=C(O)[C@@H]1Cc2c([nH]c3ccccc23)[C@@H](c2ccccc2)N1 | 0.0269 | -0.317 | -0.58 | -0.333 (inactive) | 0.315 | 0.61 | 0.373 | 0.518 | 0.509 | -0.332 |
| C=C(CCCC)/C(=C/C[C@@H](OC(=O)c1ccncc1)c1cccc(OCCO)c1)c1cc(C(=O)OC)ccc1OC | 0.953 | -0.0661 | 0.273 | 0.151 (inactive) | 0.74 | 0.764 | 0.53 | 0.933 | 0.438 | 0.482 |
| O=C1c2ccccc2[C@@]2(Cc3ccccc3N(CC(F)(F)F)C2=O)[C@H](c2ccc(CO)cc2)N1C1CCCCC1 | 0.208 | 0.117 | 0.0803 | -0.189 (inactive) | 0.982 | 0.88 | 0.229 | 0.95 | 1.02 | 0.801 |
| COc1ccc([Si](C)(C)[C@H]2[C@H](CC(=O)N3Cc4ccccc4C[C@H]3CO)O[C@@]3(C(=O)N(Cc4cccc(N5CCOC5=O)c4)c4ccccc43)[C@@H]2C)cc1 | 1.1 | -0.158 | 0.0765 | -1.07 (inactive) | 0.701 | 0.461 | 1.13 | 1.24 | 1 | 0.923 |
| C[N+](C)(C)CCCCNC(=O)[C@@H]1C[C@@H]2C(=O)N3CCC[C@H]3C(=O)N2[C@@H]1c1cccc(OCCO)c1 | 0.577 | -0.222 | -0.0397 | 0.0434 (inactive) | 0.455 | 0.249 | 0.495 | 1.45 | 1.44 | 0.0648 |
